According to PubChem BioAssay AID687014 (The Scripps Research Institute Molecular Screening Center, 2013):
Out of some 370,000 compounds screened, about 6,800 (1.8%) were called active. The sample holds actives, similar compounds and a random draw of the others, so the mix is not that of the screen. A number with no mark means an inactive call.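 How the source made its calls: active means activation above a cutoff set at the mean of all screened compounds plus 3 SD (cut at about 10% in these data); inactive means the rest.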

System: Nuclear hormone receptor DAF-12 (Heterodera glycines), GAL4 fusion
Test: H. glycines DAF-12 receptor agonists, primary screen, cell-based, luminescence, HEK293, GAL4 fusion, UAS-luciferase (AID 687014);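 further: 0% = DMSO wells and 100% = sodium butyrate wells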
Conditions: HEK293 GAL4-hgDAF12 UAS-luciferase reporter, agonist luminescence; at 6.8 µM; stronger effect = higher value; normalized to butyrate control

SMILES	activation
Cc1ccc(OCCCC(=O)Nc2ccc3c(c2)OCCO3)cc1	-2.83%
COc1ccc(-c2cn3ccsc3n2)cc1	14.1% (active)
CC1CCN(c2ccc(-c3ccc(NC(=O)c4ccco4)cc3)nn2)CC1	7.1%
Cc1ccc(-n2nc3cc(C)c(NC(=O)c4cccnc4)cc3n2)cc1	3.33%
COC(=O)[C@]12C[C@H](CC(=O)NCc3cccs3)C(=O)N(CCc3ccc(OC)c(OC)c3)C1=C[C@H](C(C)C)O[C@@H]2C1CC1	1.93%
Cc1ccc(NC(=O)c2cc3ccccc3o2)cc1	15.2% (active)
Nc1ccn([C@@H]2O[C@H](C(=O)N[C@H]3CCCCNC3=O)[C@@H](O)[C@H]2O)c(=O)n1	0.25%
COc1ccc(C(=O)COC(=O)C(O)c2ccccc2)c(OC)c1 (stereo not drawn)	10.7% (active)
CCOC(=O)N1CCN(C(=O)C[C@H]2C[C@@]3(C(=O)OC)C(=C[C@H](C4CCCC4)O[C@@H]3C)N(Cc3ccccc3)C2=O)CC1	-1.3%
O=[N+]([O-])c1ccc2c(c1)C(O)n1nc(-c3ccccc3)nc1S2 (stereo not drawn)	-1.58%
Nc1ccccc1-c1nc2ccncc2[nH]1	3.95%
CN1C(=O)C(Br)(Br)CC1c1cccnc1 (stereo not drawn)	2.1%
COc1cc(OC)cc(-c2nc(=S)n3ccsc3n2)c1	2.26%
Cc1ccccc1C(=O)N[C@H](C(=O)N1CCC[C@H]1C(=O)NCc1ccccc1)C(C)C	-1.35%
Cc1ccnc(N2C(=O)c3ccc([N+](=O)[O-])cc3C2=O)c1	0.65%
O=c1oc(/C=C/c2ccccc2)nc2ccccc12	16% (active)
Cc1noc(C)c1CCC(=O)N1CCCC(CO)(Cc2ccccc2)C1 (stereo not drawn)	9.68%
C/C(=N\NC(=O)OC(C)(C)C)c1ccc[nH]1	13.9% (active)
Cc1ccc(S(=O)(=O)N2C[C@@H](C)[C@]3(C2)[C@H](O)[C@H](OC(=O)NCc2ccccc2)C[C@H]2C(=O)N(c4ccccc4)C(=O)[C@H]23)cc1	-0.54%
COc1ccc(CN2C/C(=C/c3ccccc3)N3C(=O)C[C@@H](c4ccccc4)N=C23)c(OC)c1	1.14%
COc1ccc(NC2=CC(=S)NC(C)(C)C2)cc1	1.03%
CN(C)C(=O)c1ccc(NC(=O)COC(=O)c2cc3c(s2)CCCCC3)cc1	2.42%
CCCNC(=O)CCc1c(C)nc2c(c(C)nn2-c2ccc(C)cc2)c1C	-0.59%
COc1ccc(Nc2ccc3ccccc3c2)cc1	18.4% (active)
FC(F)(F)c1cccc(-c2nc3ccccc3n2C(c2ccccc2)c2nc3ccccc3[nH]2)c1 (stereo not drawn)	10.7% (active)
CCOc1ncccc1C(=O)Nc1ccc2c(c1)OCCO2	-3.84%
CC(C)CNc1cccc2c1S(=O)(=O)N(Cc1cn(Cc3ccccc3C(F)(F)F)nn1)Cc1ccccc1O2	-3.87%
O=C(CSc1nc2sc3c(c2c(=O)n1-c1ccccc1)CCCC3)NN=Cc1ccc(OCc2ccccc2)cc1	4.38%
